Reference: PubChem BioAssay (EPA / NIEHS)
Calls of active or inactive are those of the source. How the source made its calls: active means hit-call score of the fitted dose curve at least 0.9, where 1 is the maximum; inactive means score below 0.9.

Each compound was assayed on Cytochrome P450 7A1 (Homo sapiens) (UniProt P22680) (assay: LTEA_HepaRG_CYP7A1: Life Technologies and Expression Analysis (LTEA) Assay for Cytochrome P450 7A1 (CYP7A1) using HepaRG (AID 2283496)). Settings: mRNA level, 48 h; actives raise or lower the signal.
Description: LTEA_HepaRG is a cell based, multiplexed-readout assay that uses HepaRG, a human liver cell line, with measurements taken at 48 hours after chemical dosing on a 96-well plate.LTEA_HepaRG_CYP7A1 is one of 102 assay component(s) measured in the LTEA HepaRG cell culture assay. It is a marker of NR mediated metabolism.Data from the assay component LTEA_HepaRG_CYP7A1 was analyzed into 1 endpoint. This assay endpoint, LTEA_HepaRG_CYP7A1, was analyzed with bidirectional fitting relative to DMSO as the negative control and baseline of activity. Using a type of inducible reporter, measures of mRNA induction for gain or loss-of-signal activity can be used to understand regulation of transcription factor activity. To generalize the intended target to other relatable targets, this assay endpoint is annotated to the cyp intended target family, where the subfamily is xenobiotic metabolism.
A total of 1060 chemcials from the ToxCast library were tested in eight-point concentration-response experiments. Cell culture and cytotoxicity assays were conducted at Thermo Fisher Scientific's Custom Services facility (Madison, WI). A single lot of human HepaRG cells (Thermo Fisher Scientific, Frederick, MD) was used for the cell culture experiments. 96-well format collagen type I coated plates of human HepaRG cells were prepared using established methods. Briefly, cryopreserved HepaRG cells were thawed, plated at a density of approximately 100,000 cells/well in HepaRG Thaw, Plate, and General Purpose media (HPRG770, Thermo Fisher Scientific), and incubated for 48 hours. 0.5% DMSO was selected as vehicle control to balance the requisite need of DMSO in HepaRG cultures to maintain differentiation (for example, baseline metabolism, proportions of hepatocytes vs. cholangiocytes), while enabling further hepatic receptor pathway activation (for example, PXR and CAR) in response to chemical exposure. 48 hours after plating, the culture medium was replaced with HepaRG Serum-Free Incudtion Media. Cells were exposed to each test chemical in duplicate and maintained in CO2 incubators for another 48 hours. Chemical plates were thawed to room temperature and 200x concentrations of treatment groups were prepared. 8-point conentration-reponse curves were made with the highest exposure at 100 uM, followed by half-log dilutions, all in 0.5% DMSO. Each test plate contained variouse controls, induction positive controls (1mM phenobarbital), cytotoxicity positive controls ([…] aflatoxin B1), vehicle controls (0.5% DMSO), and total lysis controls (0.5% DMSO). Cell morphology images were taken using an Essen IncuCyte FLR automated microscope, with six 96-well plates imaged in about 24 minutes. Images were captured and exported and JPEG files. Spent culture media was transfered to black-well plates for the LDH assay, and remaining media was sorted at -80 C for later use. Cells were treated with RLT buffer and frozen until shipped for gene expression analysis. Total RNA was isolated from the cell suspension in 75 uL of Buffer RLT (Qiagen, Germantown, MD 20874) by Quintiles/Expression Analysis (Durham, NC) using a custom isolation procedure. Total RNA from each plate well was transferred to a preamplification plate. Fluidigm's 96.96 Dynamic ArrayTM (Fluidigm, Amsterdam, the Netherlands) technology was used for gene expression analyses by quantitative reverse transcription polymerase chain reaction (qRT-PCR, performed by Quintiles/Expression Analysis, Durham, NC)89. Standard TaqManTM Assays (Applied Biosystems/ThermoFisher Scientific, Foster City, CA) were used to assess the expression of 93 genes selected based on their selectivity and sensitivity to important hepatic receptors known to be modulated by environmental chemicals; importance in human hepatocyte functionality; and hepatotoxicity. […]

Structure (SMILES)	outcome	AC50
CCCc1ccccc1	inactive	–
O=C(NO)C1(NS(=O)(=O)c2ccc(Oc3ccc(F)cc3)cc2)CCOCC1	inactive	–
Cc1nc(-c2ccccn2)ncc1C(=O)Nn1cc(C)c2cc(F)ccc21	inactive	–
OCCNCCO	–	50 µM (active)
CCN(CC)C(=S)SSC(=S)N(CC)CC	inactive	–
CCCCCCCCCCCCCCCCOS(=O)(=O)O	–	45.2 µM (active)
CCCCCCCCN(C)C	inactive	–
CCCCCCOC(=O)CC(CC(=O)OCCCCCC)(OC(=O)CCC)C(=O)OCCCCCC	inactive	–
Cc1ncc([C@@H](CCCCCCc2ccc3c(n2)NCCC3)CC(=O)O)cn1	inactive	–
NC(=O)NN=Cc1ccc([N+](=O)[O-])o1	–	13.6 µM (active)
OC[C@H]1O[C@@](CO)(O[C@H]2O[C@H](CO)[C@@H](O)[C@H](O)[C@H]2O)[C@@H](O)[C@@H]1O	inactive	–
CC(C)CC(C)O (stereo not given)	inactive	–
CNC(C)=O	inactive	–
CC1(C)C(=O)N(Cl)C(=O)N1Cl	inactive	–
O=C1CN(N=Cc2ccc([N+](=O)[O-])o2)C(=O)N1	–	22.2 µM (active)
CC[C@H](C)C(=O)O[C@H]1C[C@H](O)C=C2C=C[C@H](C)[C@H](CC[C@@H](O)C[C@@H](O)CC(=O)O)[C@H]21	inactive	–
CCc1cccc(CC)c1N	inactive	–
Cc1nccn1-c1ccc(Sc2cccc(C3(C(N)=O)CCOCC3)c2)cc1	–	15.1 µM (active)
CCOc1ccc2[nH]cc(C(=O)NCc3ccccc3)c(=O)c2n1	inactive	–
OCCOCCOCCO	inactive	–

Structure (SMILES)	outcome	AC50
OC[C@H]1O[C@@H]2O[C@H]3[C@H](O)[C@@H](O)[C@@H](O[C@H]4[C@H](O)[C@@H](O)[C@@H](O[C@H]5[C@H](O)[C@@H](O)[C@@H](O[C@H]6[C@H](O)[C@@H](O)[C@@H](O[C@H]7[C@H](O)[C@@H](O)[C@@H](O[C@H]1[C@H](O)[C@H]2O)O[C@@H]7CO)O[C@@H]6CO)O[C@@H]5CO)O[C@@H]4CO)O[C@@H]3CO	inactive	–
NC(=O)N1c2ccccc2C=Cc2ccccc21	inactive	–
OCc1ccccc1	inactive	–
CCOC(N)=O	inactive	–
C=CN1CCCC1=O	inactive	–
CC(=O)c1ccccc1	inactive	–
Nc1ccn([C@@H]2O[C@H](CO)[C@@H](O)[C@@H]2O)c(=O)n1	inactive	–
CCc1ccc(O)c(C(C)(C)C)c1	inactive	–
O=S(=O)(O)c1ccc(N=Nc2c(O)ccc3cc(S(=O)(=O)O)ccc23)cc1	inactive	–
COS(C)(=O)=O	inactive	–
Cn1cc[nH]c1=S	inactive	–
CCn1nc(C)c2c1C(=O)NCC(c1ccc(O)cc1)=N2	inactive	–
CC(C)C(=O)Nc1ccc([N+](=O)[O-])c(C(F)(F)F)c1	–	67.6 µM (active)
COCc1nnc(-c2ccc[n+]([O-])c2)n1-c1c(Cl)c(Cl)cc2[nH]c(=O)c(=O)[nH]c12	inactive	–
NNC(=O)c1ccncc1	inactive	–
C=CCc1cc(S(=O)(=O)c2ccc(O)c(CC=C)c2)ccc1O	–	83.1 µM (active)
COc1cc(C(C)C)c2c(c1)S(=O)(=O)N(COc1cc(=O)n3cccc(OCCN4CCCCC4)c3n1)C2=O	–	19.6 µM (active)
O=c1[nH]cnc2c1ncn2[C@H]1CC[C@@H](CO)O1	inactive	–
O=S1(=O)CCCO1	inactive	–
O=C(O)c1cccc(C(=O)O)c1	inactive	–
